The campaign covered roughly 68,000 compounds. About 2,700 (4%) showed an effect of 50% or more. Only a selection was taken, and strong results are over-represented in it overall.
These molecules were tested on Plasmodium berghei (assay: Screen against P. berghei liver stage (PbLuc), transformed with Luciferase, at 2uM). Details: tested at 2 uM.
Assay type: functional, HepG2

| SMILES | INHIBITION [%] |
| --- | --- |
| Oc1cc(CNCCN2CCCCC2)nc2c(F)cccc12 | -6.77 |
| CN1C[C@@H](F)[C@@H](OCc2nc3ccc(C#N)cc3[nH]2)C1 | 52.91 |
| CN(C)c1ccnc(N2CCC(NCCOc3ccccc3)CC2)n1 | -55.42 |
| CC1(C)[C@@H]2CC=C(CN3CCCn4nc(CCC(=O)O)cc4C3)[C@H]1C2 | 6.88 |
| Cc1ccc2cc(CN(C)Cc3ccncn3)c(=O)[nH]c2c1 | -20.98 |
| O=C(CCCN1CCCCC1)N1CCN(C(=O)c2ccc[nH]2)CC1 | 2.7 |
| CCCS(=O)(=O)N1CCc2nc(N3CCOCC3)nc(N(C)C)c2C1 | 40.64 |
| Cc1ccc(C(=O)N2CCN(C)C3(CCC(=O)N(C)CC3)C2)c(F)c1 (centres undefined) | 18.22 |
| CN(Cc1cccnc1)C[C@H]1OC[C@@H]2CCN(C(=O)C3CC3)C[C@@H]21 | 8.62 |
| CCNC(=O)[C@@H]1C[C@H](NC(=O)c2cc(=O)[nH]c3ccc(C)cc23)CN1C | 24.44 |
| CC(=O)N1CCC2(CCCN(S(=O)(=O)c3ccccc3)C2)C1 (centres undefined) | 52.36 |
| C=C(C)COc1ccccc1C(=O)N(C)C(C)c1c(C)n[nH]c1C (centres undefined) | 29.81 |
| Cc1ccc2c(c1)N(C(=O)C1CCCOC1)CCC2 (centres undefined) | -13.38 |
| Cc1cc(C)n(CC2CN(CC(=O)NCc3ccccn3)CCO2)n1 (centres undefined) | -12.05 |
| CC(=O)Nc1ccc(CN2CCCC(c3cc4ncccc4[nH]3)C2)cc1 (centres undefined) | 50.68 |
| COCc1ccccc1C(=O)N1CCCC(n2nc(C)cc2C)C1 (centres undefined) | 21.91 |
| Cc1nn(C)c(Cl)c1C1CCCN1C(=O)c1ccc(O)nc1 (centres undefined) | -36.73 |
| O=C(NCCOCCO)c1cccnc1Oc1ccc(Cl)cc1 | 21.75 |
| CCc1nnc2n1CCN(C(=O)CN(CC)CC)C2 | 58.05 |
| CN(C)C(=O)CN1CCCCC1c1nc(N)ncc1-c1ccccc1 (centres undefined) | -19.81 |
| CNC(=O)c1cccnc1NCCOc1ccc(CC#N)cc1 | 54.29 |
| Clc1cccc(C(CNCc2ccccn2)N2CCOCC2)c1 (centres undefined) | 20.8 |
| CC(=O)N1CC2(CCN(C(=O)c3cccc4[nH]ccc34)CC2)C1 | 3 |
| CN(Cc1cccs1)C1CCC[C@@H]2CN(C(=O)c3cccn3C)C[C@H]12 (some centres undefined) | 6.33 |
| CN(C)C(CNCc1nc(-c2ccsc2)no1)c1ccco1 (centres undefined) | 11.18 |
| O=C(Nc1ccc(F)c(Br)c1)N1CCCC1 | -5.87 |

| SMILES | INHIBITION [%] |
| --- | --- |
| NC(=O)NC1CCN(Cc2ccc3c(c2)CCC3)CC1 | 30.42 |
| COC(=O)c1c(C(F)(F)F)cnc(OC)c1Cl | 53.54 |
| O=C1COC2(CCN(Cc3cccs3)CC2)CN1c1ccccc1 | -10.6 |
| CCn1c(C2CCN(C(=O)c3ccc4sc(C)nc4c3)CC2)n[nH]c1=O | 26.49 |
| CC(C)=CCS(=O)(=O)Cc1nc(C(C)C)no1 | 34.69 |
| CC(NC(N)=O)C(=O)N1CCCN(Cc2nccn2C(C)C)CC1 (centres undefined) | -7.5 |
| O=C(N[C@@H]1CCC[C@@H](N2CCCC2)[C@@H]1O)c1cc2ccccc2[nH]1 | 14.49 |
| CCCS(=O)(=O)CC(=O)Nc1ccsc1 | 22 |
| Cc1cncc(C2CCCN(C(=O)c3cnco3)C2)n1 (centres undefined) | -10.44 |
| CC(CNCC1(S(C)(=O)=O)CCOCC1)c1ccc(F)cc1 (centres undefined) | 29.28 |
| COCc1cccc(C(=O)N2CCCN(C(=O)OCC(C)C)CC2)c1 | 29.19 |
| Cc1ccc(CN2CC[C@H](c3nc4cccc(C(N)=O)c4[nH]3)C2)cc1 | 23.26 |
| Cc1nc(C)c(CC(=O)N2C[C@@H](C(=O)O)[C@H](c3ccccc3C)C2)s1 | -57.67 |
| CC1CCCN(CCNC(=O)c2scnc2Cl)C1 (centres undefined) | 78.42 |
| COc1ccc(-c2cnc(CN3CCCC3Cn3cccn3)o2)cc1 (centres undefined) | -36.73 |
| Cc1ncc(-c2ccnc(SCCN(C)C)n2)c(-c2ccco2)n1 | 8.77 |
| Cn1c(CN2CCOC[C@H]2c2nc(C(C)(C)C)co2)nc2ccccc21 | -39.35 |
| NC(=O)C1CN(C(=O)C2(c3ccc(F)cc3F)CCCC2)CCO1 (centres undefined) | 56.49 |
| Cc1ccc(C(=O)N2CCCC(n3cncn3)C2)o1 (centres undefined) | 14.17 |
| CCN1C(=O)CO[C@@H]2CN(C(=O)C3CCOCC3)C[C@H]21 | 18.31 |
| CN(Cc1ccccc1)C(=O)Cn1nc(N2CCSCC2)ccc1=O | 22.88 |
| Cc1cccc(C(=O)NC2CCN(c3cnn(C)c3)C2=O)n1 (centres undefined) | 1.22 |
| COC(=O)N1CCCN(C(=O)c2cccc3cccnc23)CC1 | 5.72 |
| CCN1CCN(S(=O)(=O)c2cc(C)c(Cl)cc2Cl)CC1 | 26.09 |
| CCNc1cc2c(nn1)CCN(C(=O)C1Cc3ccccc3S1)C2 (centres undefined) | 27.6 |
| Cc1nn(C)c(C)c1NC(=O)CN1CCc2c(nc(C(C)C)n2C)C1 | -31.89 |

| SMILES | INHIBITION [%] |
| --- | --- |
| NC(=O)CC1CCN(C(=O)NCc2ccc(-c3ccn[nH]3)cc2)CC1 | 7.13 |
| CC(C)C(C)N(C(=O)c1cc2c([nH]c1=O)CCCC2=O)C1CC1 (centres undefined) | 72.49 |
| Cc1noc(C(C)Nc2ccc3oc(C)nc3c2)n1 (centres undefined) | 10.04 |
| NC(=O)CN1CC2(CCC1=O)CCN(Cc1ccc(Cl)c(F)c1)CC2 | 23.63 |
| CC(c1ccc(S(C)(=O)=O)cc1)N(C)C(=O)c1ccccc1I (centres undefined) | 6.85 |
| FC1(F)CCN(Cc2cccnc2)CC12CCN(c1ccccc1)C2 (centres undefined) | 31.41 |
| COc1cc(NCc2ncc[nH]2)ccc1Br | 44.23 |
| Clc1cnccc1N1CCCC2(CCCOC2)C1 (centres undefined) | 48.73 |
| CCOc1cccc(CCNC(=O)Cc2ccn[nH]2)n1 | 14.82 |
| O=C(NCC1(c2ccc(F)cc2)CCCC1)N1CCOC(CO)C1 (centres undefined) | 12.41 |
| O=C(CCCOc1ccccc1F)Nc1cc[nH]n1 | -9.47 |
| CCn1nccc1CNC(=O)C1CCCC1 | -56.08 |
| CC(C)Cc1cc(C(=O)NCc2nnc[nH]2)[nH]n1 | 16.6 |
| CC(C)c1nn(C)c(Cl)c1CNCc1ccc2c(c1)OCCO2 | 8.37 |
| CN1CCN(C(=O)C2(NC(N)=O)CCCCC2)Cc2ccccc21 | 50.61 |
| Cc1ccc(OCC2CCCN(c3nc(CO)cs3)C2)cc1 (centres undefined) | -43.42 |
| CCn1cc(Cl)c(C(=O)Nc2ccc3c(c2)C(C)(C)C(=O)N3C)n1 | 14.61 |
| COCC[C@]1(O)CCN(S(=O)(=O)c2ccc(C)cc2OC)C[C@H]1C | 69.67 |
| CN(Cc1c(F)cccc1Cl)C(=O)c1cnn(CCN2CCCCC2)c1 | 60.04 |
| CCN(Cc1noc(C2CCC2)n1)C(=O)c1cnc2ccccc2c1 | 19.53 |
| Cc1ccc(CN2CC[C@H]3OCC[C@@]3(COCC(=O)N(C)C)C2)s1 | -14.52 |
| CCOC(C)c1nccn1Cc1noc(CC)n1 (centres undefined) | -12.93 |
| Cn1cc(CN(C(=O)c2ccc3ncsc3c2)C2CC2)cn1 | 57.34 |
| CC(=O)N1CCN(C(=O)CNc2cccc(OC(F)F)c2C)CC1 | 17.61 |
| CC(NCc1c(C(C)C)nn(C)c1N(C)C)C(=O)NC1CCCC1 (centres undefined) | 10.04 |
| O=C1NCC2(CCCN(C(=O)c3ccc4c(c3)OCCO4)CC2)O1 (centres undefined) | 24.36 |

| SMILES | INHIBITION [%] |
| --- | --- |
| COc1cc(O)ccc1CN1CCN(C2CCc3ccccc3C2)CC1 (centres undefined) | 31.9 |
| O=C(NCc1ccccc1)[C@H]1C[C@H]2CN(S(=O)(=O)C3CC3)C[C@@H]1O2 | 14.94 |
| O=C(NCC1CCOC1)c1cc(-c2ccc(Cl)cc2)n[nH]1 (centres undefined) | 61.07 |
| CCN1CC2(CCOCC2)c2cc(NS(=O)(=O)CC)ccc21 | 16.33 |
| CCn1ccc(CNC(=O)c2cc(OC)cc(OC)c2)n1 | 65.06 |
| CN(C)Cc1ccc(C2CCCCN2C(=O)c2ncccc2O)cc1 (centres undefined) | 56.16 |
| CCN1C(=O)C(C#N)=C(C)/C(=C/C2=Cc3ccccc3OC2)C1=O | 45.67 |
| Cn1cc(C(=O)N2CCN(Cc3cscn3)CC2)ccc1=O | -15.08 |
| CN1CCN(C(=O)C2CCN(c3cccnn3)C2)CC1 (centres undefined) | 33.64 |
| Cn1cnc2c1CCN(CCCOc1ccc(S(C)(=O)=O)cc1)C2 | 72.05 |
| Cc1cccc(CN2C[C@@H]3CN(C4CCOCC4)C[C@@H]3C2=O)c1 | 6.22 |
| COCCOCC(=O)N1C[C@@H]2CC[C@H](Oc3cccc(F)c3)[C@@H]2C1 | 24.06 |
| O=C(Nc1cccnc1)c1ccc(-n2cncn2)nn1 | -7.69 |
| COc1cc(C)c(CN2CCC3(CC2)C(C(=O)O)CC(=O)N3C)cc1C (centres undefined) | 1.82 |
| CC(=O)c1ccc(F)cc1-c1cc(NCCO)nc2[nH]ccc12 | 6.85 |
| CN(C)c1ncc(-c2ccncc2)c(CCNC(=O)C2CC2)n1 | -33.32 |
| CN(C)C1CCN(C(=O)NCc2ccccc2Cn2cncn2)CC1 | 9.05 |
| CC(=O)NCCCSC1CCN(c2c(F)cccc2F)C1=O (centres undefined) | 41.07 |
| CN1C(=O)CCC12CCC(NC(=O)NCc1cccnc1)CC2 (centres undefined) | -14.64 |
| Cc1cccc(CCC(=O)N2CCOCC2c2c(C)n[nH]c2C)c1 (centres undefined) | 74.35 |
| CNc1cccc(C2CCCN(C(=O)c3cncs3)C2)n1 (centres undefined) | -33.77 |
| CCc1ccccc1CN1CCn2nc(CNC(C)=O)cc2C1 | -31.66 |
| CCn1ccnc1CN(C)Cc1nc(Cc2ccccc2F)no1 | 36.34 |
| O=C(c1cccs1)N1CCCn2c(nc(CN3CCCC3)cc2=O)C1 | 13.38 |
| CC(C)COCCC(=O)Nc1c(-c2ccc(F)cc2)ncn1C | 60.43 |
| Cc1ccc(C(C)NCc2c(C(C)C)nn(C)c2N2CCOCC2)o1 (centres undefined) | -41.76 |

Source: ChEMBL document CHEMBL4513216, “Probing the Open Global Health Chemical Diversity Library for Multistage-Active Starting Points for Next-Generation Antimalarials” (ACS Infect Dis, 2020)
